Experimental data reported in the supplement of paper PMC10849652.
Targets with a hit are over-represented here; the source holds about 8,800 in all. About 0.5% of all pairs of compound and target were hits.

Columns and labels:
Test in all cases: log2 fold change, soluble protein after heating vs DMSO (PISA); higher = thermal stabilisation; K562 lysate, 10 uM; active = over 0.2 and 3.5 SD of the protein, either way, in both replicates (recomputed)
vemurafenib = compound: CCCS(=O)(=O)Nc1ccc(F)c(C(=O)c2c[nH]c3ncc(-c4ccc(Cl)cc4)cc23)c1F [vemurafenib]
In short: (§1)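 To prepare the extract, K562 pellets were dounce-homogenised in PBS pH 7.4 with 1 mM MgCl2, giving crude material at 1 mg/mL protein. This was treated with 10 μM compound for 30 min, then heated in aliquots for 3 min over 48°C-58°C before pooling and addition of NP-40 to 0.5% at 4°C. Centrifugation at 21,000xg for 90 min left soluble protein in the supernatant, which TMTpro 16plex LC-MS/MS quantified with equalised channel sums. Results are log-two fold changes in thermal stability compared with solvent controls, from duplicates.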

barasertib = compound: CCN(CCCOc1ccc2c(Nc3cc(CC(=O)Nc4cccc(F)c4)[nH]n3)ncnc2c1)CCOP(=O)(O)O [barasertib]
In short: as §1

[1] = compound: CC[C@@H]1C(=O)N(C)c2cnc(Nc3ccc(C(=O)NC4CCN(C)CC4)cc3OC)nc2N1C1CCCC1
In short: as §1

[2] = compound: CCn1c(C(=O)N(C2CC2)C2CC2)cc2c3c(ncn3C)c(Nc3cc(C)n(C)n3)nc21
In short: as §1

[3] = compound: CCn1cc(-c2ccnc3[nH]c(-c4cccc(CN(C)C)c4)cc23)c(-c2ccc(NC(=O)N(C)C)cc2)n1
In short: as §1

[4] = compound: CN1CCC(CNc2ccc3ncc(-c4cccc(OC(F)(F)F)c4)n3n2)CC1
In short: as §1

saracatinib = compound: CN1CCN(CCOc2cc(OC3CCOCC3)c3c(Nc4c(Cl)ccc5c4OCO5)ncnc3c2)CC1 [saracatinib]
In short: as §1

sotrastaurin = compound: CN1CCN(c2nc(C3=C(c4c[nH]c5ccccc45)C(=O)NC3=O)c3ccccc3n2)CC1 [sotrastaurin]
In short: as §1

[5] = compound: CCCS(=O)(=O)Nc1ccc(F)c(C(=O)c2c[nH]c3ncc(Cl)cc23)c1F
In short: as §1

volasertib = compound: CC[C@@H]1C(=O)N(C)c2cnc(Nc3ccc(C(=O)N[C@H]4CC[C@H](N5CCN(CC6CC6)CC5)CC4)cc3OC)nc2N1C(C)C [volasertib]
In short: as §1

Measured: log2 fold change

USP22 (UniProt Q9UPT9)
UniProt Q9UPT9, sequence (Q9UPT9 whole entry, looked up): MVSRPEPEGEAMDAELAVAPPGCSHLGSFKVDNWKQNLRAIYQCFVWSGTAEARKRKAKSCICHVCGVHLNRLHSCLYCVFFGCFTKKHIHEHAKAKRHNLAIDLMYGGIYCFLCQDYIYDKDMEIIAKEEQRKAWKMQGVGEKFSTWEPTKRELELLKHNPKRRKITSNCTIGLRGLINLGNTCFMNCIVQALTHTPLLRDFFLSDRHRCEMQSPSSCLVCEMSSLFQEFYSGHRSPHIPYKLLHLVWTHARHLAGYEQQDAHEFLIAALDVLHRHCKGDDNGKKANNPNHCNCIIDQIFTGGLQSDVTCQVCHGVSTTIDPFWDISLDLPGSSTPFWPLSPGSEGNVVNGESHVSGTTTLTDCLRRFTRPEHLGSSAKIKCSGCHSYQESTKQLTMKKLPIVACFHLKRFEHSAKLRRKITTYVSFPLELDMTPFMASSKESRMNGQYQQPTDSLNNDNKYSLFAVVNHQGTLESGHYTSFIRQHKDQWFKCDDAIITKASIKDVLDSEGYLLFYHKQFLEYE
inactive: vemurafenib -0.019 | barasertib 0.008 | [1] 0.026 | [2] 0.034 | [3] 0.031 | [4] 0 | saracatinib -0.026 | sotrastaurin 0.018

ZNF217 (UniProt O75362)
UniProt O75362, sequence (O75362 whole entry, looked up): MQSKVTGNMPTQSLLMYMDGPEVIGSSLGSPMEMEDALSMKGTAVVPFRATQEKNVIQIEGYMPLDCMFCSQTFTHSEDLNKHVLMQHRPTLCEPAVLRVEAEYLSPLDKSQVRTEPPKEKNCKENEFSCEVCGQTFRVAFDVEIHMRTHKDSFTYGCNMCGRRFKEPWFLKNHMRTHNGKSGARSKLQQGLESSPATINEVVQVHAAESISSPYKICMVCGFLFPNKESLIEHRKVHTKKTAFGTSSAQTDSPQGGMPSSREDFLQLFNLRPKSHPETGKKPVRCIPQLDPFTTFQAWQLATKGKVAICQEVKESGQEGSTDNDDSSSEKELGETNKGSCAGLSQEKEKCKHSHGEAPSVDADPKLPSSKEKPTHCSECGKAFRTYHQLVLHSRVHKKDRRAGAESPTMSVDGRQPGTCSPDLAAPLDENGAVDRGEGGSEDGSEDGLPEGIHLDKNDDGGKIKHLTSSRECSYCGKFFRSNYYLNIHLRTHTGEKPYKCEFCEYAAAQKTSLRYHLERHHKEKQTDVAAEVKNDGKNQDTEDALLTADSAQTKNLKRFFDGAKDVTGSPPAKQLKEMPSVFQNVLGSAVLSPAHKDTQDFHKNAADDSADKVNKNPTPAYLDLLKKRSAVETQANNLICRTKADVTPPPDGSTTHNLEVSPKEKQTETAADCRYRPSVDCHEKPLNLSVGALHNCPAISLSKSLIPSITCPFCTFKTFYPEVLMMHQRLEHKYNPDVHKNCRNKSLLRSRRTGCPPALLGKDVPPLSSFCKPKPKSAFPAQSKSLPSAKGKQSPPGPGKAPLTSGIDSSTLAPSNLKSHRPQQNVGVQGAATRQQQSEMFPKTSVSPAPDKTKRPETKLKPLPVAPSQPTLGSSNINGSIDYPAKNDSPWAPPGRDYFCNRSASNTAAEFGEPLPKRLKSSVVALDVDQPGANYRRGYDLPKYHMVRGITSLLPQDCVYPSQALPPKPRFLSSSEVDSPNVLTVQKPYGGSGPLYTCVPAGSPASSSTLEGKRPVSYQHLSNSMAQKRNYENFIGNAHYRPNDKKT
inactive: vemurafenib 0.043 | [5] 0.019 | barasertib 0.047 | [1] 0.099 | volasertib -0.021 | [2] -0.028 | [3] -0.021 | [4] 0.076 | saracatinib 0.013 | sotrastaurin 0.052

URGCP (UniProt Q8TCY9)
UniProt Q8TCY9, sequence (Q8TCY9 whole entry, looked up): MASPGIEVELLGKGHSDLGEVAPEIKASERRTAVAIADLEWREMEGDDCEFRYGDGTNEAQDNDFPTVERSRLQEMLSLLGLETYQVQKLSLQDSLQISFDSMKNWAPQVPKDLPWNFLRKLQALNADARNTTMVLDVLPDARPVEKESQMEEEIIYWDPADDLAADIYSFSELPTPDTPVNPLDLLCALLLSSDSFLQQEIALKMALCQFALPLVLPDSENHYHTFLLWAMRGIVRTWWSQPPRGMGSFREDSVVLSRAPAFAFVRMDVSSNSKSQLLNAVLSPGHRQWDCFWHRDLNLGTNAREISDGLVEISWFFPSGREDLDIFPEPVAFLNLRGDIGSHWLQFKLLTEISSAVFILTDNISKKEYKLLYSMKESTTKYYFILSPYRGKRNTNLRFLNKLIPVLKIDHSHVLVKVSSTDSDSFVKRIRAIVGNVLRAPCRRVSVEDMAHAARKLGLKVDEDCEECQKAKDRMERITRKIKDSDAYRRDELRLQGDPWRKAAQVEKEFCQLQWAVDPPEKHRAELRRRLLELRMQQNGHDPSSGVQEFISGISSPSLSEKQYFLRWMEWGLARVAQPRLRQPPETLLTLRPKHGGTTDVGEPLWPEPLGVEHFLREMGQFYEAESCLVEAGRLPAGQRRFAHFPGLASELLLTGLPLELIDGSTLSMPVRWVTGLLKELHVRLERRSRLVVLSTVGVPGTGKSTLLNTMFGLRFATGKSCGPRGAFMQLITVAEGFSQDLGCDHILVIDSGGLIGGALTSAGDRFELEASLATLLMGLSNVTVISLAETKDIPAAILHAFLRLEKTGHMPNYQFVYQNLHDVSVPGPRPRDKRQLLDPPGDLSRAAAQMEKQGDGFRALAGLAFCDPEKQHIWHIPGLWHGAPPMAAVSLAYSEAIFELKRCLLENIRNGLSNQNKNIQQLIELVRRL
inactive: vemurafenib 0.191 | barasertib -0.023 | [2] -0.069 | saracatinib 0

VPS72 (UniProt Q15906)
UniProt Q15906, sequence (Q15906 whole entry, looked up): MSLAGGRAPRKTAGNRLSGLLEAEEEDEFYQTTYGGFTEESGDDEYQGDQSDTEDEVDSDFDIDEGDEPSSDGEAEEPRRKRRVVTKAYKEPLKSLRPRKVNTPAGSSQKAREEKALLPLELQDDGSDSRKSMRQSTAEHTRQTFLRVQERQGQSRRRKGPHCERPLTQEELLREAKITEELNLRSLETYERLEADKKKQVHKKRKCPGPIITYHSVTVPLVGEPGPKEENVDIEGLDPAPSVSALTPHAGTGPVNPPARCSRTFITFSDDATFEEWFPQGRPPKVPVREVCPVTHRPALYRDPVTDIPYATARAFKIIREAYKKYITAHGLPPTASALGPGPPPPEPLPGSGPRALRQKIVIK
inactive: vemurafenib 0.054 | [5] -0.139 | [1] -0.009 | volasertib 0.162 | [2] 0.021 | [3] 0.056 | [4] 0.078 | saracatinib 0.04 | sotrastaurin 0.024

VASN (UniProt Q6EMK4)
UniProt Q6EMK4, sequence (Q6EMK4 whole entry, looked up): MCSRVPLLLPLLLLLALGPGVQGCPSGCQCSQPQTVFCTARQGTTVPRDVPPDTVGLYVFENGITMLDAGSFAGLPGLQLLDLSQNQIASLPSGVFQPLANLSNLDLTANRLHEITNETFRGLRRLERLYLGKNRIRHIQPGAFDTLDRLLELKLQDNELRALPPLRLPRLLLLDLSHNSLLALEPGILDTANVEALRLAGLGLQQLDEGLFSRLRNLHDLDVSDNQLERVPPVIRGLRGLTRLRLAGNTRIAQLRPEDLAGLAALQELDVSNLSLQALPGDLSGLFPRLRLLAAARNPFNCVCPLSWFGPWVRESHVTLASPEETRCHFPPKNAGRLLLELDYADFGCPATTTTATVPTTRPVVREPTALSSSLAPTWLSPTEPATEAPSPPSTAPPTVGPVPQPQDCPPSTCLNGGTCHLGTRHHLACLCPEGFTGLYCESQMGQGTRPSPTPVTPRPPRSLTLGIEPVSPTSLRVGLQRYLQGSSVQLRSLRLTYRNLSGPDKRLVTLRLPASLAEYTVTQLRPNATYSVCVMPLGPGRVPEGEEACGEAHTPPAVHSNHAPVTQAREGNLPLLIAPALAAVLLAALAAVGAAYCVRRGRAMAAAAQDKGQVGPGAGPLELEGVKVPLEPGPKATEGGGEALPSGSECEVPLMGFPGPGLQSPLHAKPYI
inactive: [1] 0.046 | [2] 0.023 | saracatinib 0.065

YBEY (UniProt P58557)
UniProt P58557, sequence (P58557 whole entry, looked up): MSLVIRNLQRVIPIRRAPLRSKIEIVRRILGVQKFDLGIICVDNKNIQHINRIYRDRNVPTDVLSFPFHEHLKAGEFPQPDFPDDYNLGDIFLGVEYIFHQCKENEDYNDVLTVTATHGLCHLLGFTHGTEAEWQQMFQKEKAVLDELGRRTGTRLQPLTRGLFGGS
inactive: vemurafenib -0.119 | [1] -0.054 | saracatinib -0.058
